Data from the OligoGym collection.

molecular target: PTGFRN; assay: pooled miR-30 sensor sort-seq; sequence = guide strand; settings: shRNA
Further: reference of the scale not given here.

Sequence	sensor-assay potency score (higher = more potent)
TTTCTTTGCTAACATCCCGAAC	-1.24
TTGAACATTTGTAGTGGCCTTG	-0.0806
TTTTCTTTGCTAACATCCCGAA	-0.589
TTTGCTAACATCCCGAACCAGT	-0.807
TTAAATATAGGACCTGAGGTTT	-1.13
TAAAACAACGCCATCCACCCGT	-0.0584
TTGGTCTGAAGGCTGGACGTTC	-0.683

molecular target: PTGFR; assay: as above; settings: shRNA

Sequence	sensor-assay potency score (higher = more potent)
TTGTGTTTGAAAGAAGCGCAGC	-0.804
TTGCACAACAATGAAACACCAA	0.0591
TTTAATGGAACTAAGCTCCCAA	0.844
TTGTAGAAACACCAGGTCCTCG	-0.683
TTTGATGTCTTCTGTGTTGTAG	0.583
TTTGACAAATTTCAAAACCTGA	-0.803
TTTGTGACTCCAATACACCGCT	-0.161
TGCACAACAATGAAACACCAAG	-1.45
TTGACTGGCAAGCTTATAGAGA	-0.966
TAACTAACTGAAATATTGCCAA	-0.195
TTTTATAGTCTCGATGTCCAAG	-0.668
TCTGTGTTGTAGAAACACCAGG	-1.29

molecular target: PTH2R; assay: as above; settings: shRNA

Sequence	sensor-assay potency score (higher = more potent)
TAAACTACTCCATTGACACTTG	-0.214
TATATTGTGATTTGTCCACAGA	-0.718
TTTGCCAGAGATAAGCACCATG	-0.588
TAGAACTCTAACCGTATTCAGA	-0.533
TTTAGATCCTAATTGCTCCTAT	0.713
TTTCAGCACAAGGACAATCTGC	-0.513
TAGCTGCTAAGATCGGTGCTTG	-0.715
TAAATAAACATCACAACAGCAA	-0.154
TAAGCTGTGCATAAAATCCCAT	-0.0361
TAGAATATCATCTCCCTGCCTC	-0.315
TTAAGTAACACCTTAACTGAAT	-1.01
TAGTGCAATGCAATCGTCTGAA	-0.115

molecular target: PTPN7; assay: as above; settings: shRNA

Sequence	sensor-assay potency score (higher = more potent)
TAGACAGACACGGCTCTGGGGA	-0.764
TTCTGGTGTCTGATGGTCTGGC	-0.217
TCTTCTTCCAGTTGCTTGGGGC	-0.37
TTGTCCTTACTGCTGCTGCTTC	-0.729
TTCTCCTCGGGCTTTCAGCTGT	-0.819
TCTTGCCACACCATCTCCCAGA	-0.679
TTTGTCTGTCATAAATGCCAGC	-0.867
ATTGATGTAATCTCCGTCCTCC	0.571
TTCTTCTTCCAGTTGCTTGGGG	0.0231
